What was measured:
Details in all cases: concentration: 1 μM, replicates: in singlicate; n = 1
[1] = tested on: EPHA7
[2] = tested on: EPHA8
[3] = tested on: EPHB1
[4] = tested on: EPHB2
[5] = tested on: EPHB3
[6] = tested on: EPHB4
[7] = tested on: EPHB6
[8] = tested on: ERBB2
[9] = tested on: ERBB3
[10] = tested on: ERBB4
[11] = tested on: T1, ERK1
T1 construct: gene MAPK3

[12] = tested on: T2, ERK2
T2 construct: gene MAPK1

[13] = tested on: T3, ERK3
T3 construct: gene MAPK6

[14] = tested on: T4, ERK4
T4 construct: gene MAPK4

[15] = tested on: T5, ERK5
T5 construct: gene MAPK7

[16] = tested on: T6, ERK8
T6 construct: gene MAPK15

[17] = tested on: ERN1
[18] = tested on: T7, FAK
T7 construct: gene PTK2

[19] = tested on: FER
[20] = tested on: FES
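Further: KINOMEscan kinase panel screen.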

Row | Structure (SMILES) | %Inh [1] [%] | %Inh [2] [%] | %Inh [3] [%] | %Inh [4] [%] | %Inh [5] [%] | %Inh [6] [%] | %Inh [7] [%] | %Inh [8] [%] | %Inh [9] [%] | %Inh [10] [%] | %Inh [11] [%] | %Inh [12] [%] | %Inh [13] [%] | %Inh [14] [%] | %Inh [15] [%] | %Inh [16] [%] | %Inh [17] [%] | %Inh [18] [%] | %Inh [19] [%] | %Inh [20] [%]
1 | COc1cccc(-c2ccc3c(NC(=O)C4CC4)n[nH]c3n2)c1 [SB-710903] | 16 | 30 | 0 | 24 | 24 | 16 | 48 | 51 | 0 | 36 | 0 | 0 | 0 | 8 | 0 | 11 | 0 | 0 | 0 | 0
2 | CC(C)c1nc(-c2cccc(NS(=O)(=O)c3c(F)cccc3F)c2F)c(-c2ccnc(Nc3ccc(N4CCOCC4)nc3)n2)s1 [GSK2008607] | 0 | 99.4 | 40 | 0 | 0 | 0 | 99 | 92.1 | 97.7 | 97.7 | 0 | 0 | 9 | 42 | 2 | 93.5 | 65 | 32 | 71 | 23
3 | Cn1cc(-c2ccc3c(c2)CCN3C(=O)Cc2cccc(Cl)c2)c2c(N)ncnc21 [GSK2606590] | 13 | 34 | 15 | 0 | 9 | 8 | 86 | 5 | 0 | 0 | 0 | 10 | 0 | 11 | 0 | 0 | 0 | 0 | 35 | 0
4 | O=C(Nc1cccc(-c2nn3ncccc3c2-c2ccnc(Nc3ccccc3)n2)c1)c1c(F)cccc1F [GSK198271] | 5 | 19 | 18 | 11 | 1 | 6 | 63 | 95.2 | 80 | 100 | 0 | 6 | 0 | 20 | 4 | 0 | 32 | 0 | 45 | 6
5 | COc1cccc(NC(=O)NC2CCN(c3ccnc(Nc4cc(OC)c(OC)c(OC)c4)n3)C2)c1 (stereo not shown) [GSK1379763] | 6 | 4 | 11 | 8 | 0 | 7 | 94.3 | 0 | 0 | 30 | 0 | 0 | 7 | 25 | 0 | 0 | 7 | 0 | 0 | 8
6 | Cl.Cl.NCC(NC(=O)c1cc(-c2ccccc2)c(-c2ccnc3[nH]ccc23)s1)c1ccccc1 (stereo not shown) [GSK1321561] | 11 | 50 | 16 | 0 | 7 | 19 | 2 | 58 | 0 | 49 | 6 | 16 | 0 | 8 | 0 | 0 | 0 | 0 | 36 | 0
7 | CC(C)(C)c1ccc2nccc(Nc3cccc(O)c3)c2c1 [GW856795] | 0 | 56 | 22 | 17 | 57 | 37 | 3 | 88 | 44 | 37 | 0 | 0 | 0 | 0 | 0 | 0 | 66 | 0 | 0 | 0
8 | CN(C)S(=O)(=O)c1cc(-c2ccc3nccc(-c4cccc(S(N)(=O)=O)c4)c3c2)cnc1N [GSK1669921] | 15 | 27 | 31 | 0 | 11 | 16 | 25 | 15 | 0 | 0 | 3 | 0 | 0 | 0 | 0 | 40 | 8 | 0 | 5 | 14
9 | Fc1ccc(-c2ncn(C3CCNCC3)c2-c2ccnc(Oc3ccc(-c4ccccc4)cc3)n2)cc1 [SB-245391] | 3 | 8 | 10 | 6 | 16 | 17 | 15 | 62 | 33 | 6 | 47 | 2 | 0 | 15 | 9 | 31 | 45 | 12 | 0 | 27
10 | CCc1ccc(-c2ccc3c(c2)-c2c(cnn2C)S(=O)(=O)N3C)cc1 | 0 | 0 | 0 | 0 | 0 | 1 | 25 | 0 | 0 | 4 | 4 | 6 | 0 | 0 | 0 | 0 | 0 | 38 | 0 | 0
11 | Cn1cc(-c2ccc3c(c2)CCN3C(=O)Cc2cccc(F)c2)c2c(N)ncnc21 [GSK2603358] | 7 | 11 | 0 | 0 | 13 | 16 | 98.7 | 40 | 0 | 12 | 0 | 6 | 0 | 26 | 2 | 0 | 3 | 0 | 35 | 0
12 | O=c1[nH]cc(-c2ccc(N3CCOCC3)cc2)c2sc(-c3cn[nH]c3)cc12 [GSK2276055] | 9 | 12 | 6 | 0 | 0 | 2 | 31 | 3 | 0 | 24 | 0 | 0 | 0 | 19 | 0 | 0 | 11 | 0 | 0 | 0
13 | CCn1c(-c2nonc2N)nc2c(C#CC(C)(C)O)ncc(OCCCCN)c21.O=C(O)C(F)(F)F.O=C(O)C(F)(F)F [GSK507274] | 0 | 3 | 0 | 0 | 27 | 29 | 6 | 5 | 0 | 41 | 0 | 1 | 6 | 8 | 0 | 10 | 0 | 0 | 0 | 9
14 | Cc1cccc(Nc2nc(N[C@H]3CCNC3)ncc2C(N)=O)c1.Cl [GSK2197149] | 10 | 15 | 27 | 0 | 12 | 0 | 0 | 13 | 0 | 23 | 1 | 0 | 65 | 25 | 0 | 12 | 7 | 0 | 69 | 0
15 | CCS(=O)(=O)c1ccc(OC)c(Nc2nccc(-c3c(-c4cccc(NC(=O)c5c(F)cccc5F)c4)nn4ncccc34)n2)c1 [GSK326180] | 5 | 24 | 15 | 12 | 100 | 12 | 16 | 99.3 | 0 | 100 | 0 | 5 | 13 | 47 | 0 | 0 | 22 | 0 | 22 | 0
16 | C[C@@H](Oc1cc(-n2cnc3cc(-c4ccnc(NCCS(C)(=O)=O)c4)ccc32)sc1C(N)=O)c1ccccc1Cl [GSK907232] | 6 | 23 | 19 | 0 | 10 | 3 | 60 | 0 | 0 | 0 | 0 | 0 | 0 | 19 | 0 | 76 | 0 | 0 | 21 | 0
17 | COc1cccc(C(=O)Nc2cccc(Oc3ccc4nc(NC(=O)C5CC5)cn4n3)c2)c1 | 5 | 98.4 | 87 | 94.5 | 0 | 85 | 98.5 | 4 | 10 | 6 | 4 | 6 | 0 | 0 | 0 | 14 | 0 | 1 | 0 | 0
